# Experimental data: PubChem BioAssay AID651605 (National Center for Advancing Translational Sciences (NCATS), 2012)
# Where “and” joins values, the source holds several entries; their conditions need not be identical. Equal entries are not always repeated. Records with an inconclusive call do not appear. Calls of active or inactive are those of the source. Calls follow the shape of the dose curve; as a rule, active = well fitted inhibition curve with a large enough effect; inconclusive = small, poorly fitted or top-dose-only effect; inactive = flat fitted curve, though single readings scatter.
# Molecular target: Ubiquitin carboxyl-terminal hydrolase 1 (Homo sapiens) (UniProt O94782)
# Experiment: Inhibitors of USP1/UAF1: SAR in Primary Assay
# Conditions: Recombinant USP1/UAF1, Ub-Rhodamine cleavage fluorescence; series mostly up to 57.1 µM
# Excerpt: Deubiquitinating enzymes (DUBs) are a class of enzymes that can cleave isopeptide bond formed between the C-terminal carboxylate of ubiquitin and a lysine side-chain amino group on the target protein. Among them, ubiquitin specific proteases (USPs) constitute the largest DUB family. Human USPs are emerging as promising targets for pharmacological intervention because of their connection to a number of human diseases, including prostate, colon and breast cancer (1, 2), pediatric acute lymphoblastic leukemia (3), and familial cylindromatosis (4). The advantage of inhibiting USPs lies in the potential specificity of therapeutic intervention that can lead to better efficacy and reduce nonspecific side effects. In a collaboration between the University of Delaware and the NIH Chemical Genomics Center, a high-throughput screen assay was developed to screen for USP1/UAF1 inhibitors (5). This assay was used to test the analogs that were synthesized based on SAR around the original hit. NIH Chemical Genomics Center [NCGC] NIH Molecular Libraries Probe Centers Network [MLPCN] MLPCN Grant: DA030552-01 Assay Submitter (PI): Zhihao Zhuang, University of Delaware 1. Priolo, C., et al. (2006) The isopeptidase USP2a protects human prostate cancer from apoptosis. Cancer Res 66, 8625-8632 2. Popov, N., et al. (2007) The ubiquitin-specific protease USP28 is required for MYC stability. Nat Cell Biol 9, 765-774 3. De Pitta, C., et al. (2005) A leukemia-enriched cDNA microarray platform identifies new transcripts with relevance to the biology of pediatric acute lymphoblastic leukemia. Haematologica 90, 890-898 4. Kovalenko, A., et al. (2003) The tumour suppressor CYLD negatively regulates NF-kappaB signalling by deubiquitination. Nature 424, 801-805 5. Chen, J., et al. (2011) Selective and cell-active inhibitors of the USP1/ UAF1 deubiquitinase complex reverse cisplatin resistance in non-small cell lung cancer cells. Chem Bio 18(11):1390-400.
# 3 microliters of reagents (buffer in columns 3 and 4 as negative control and 1nM USP1/UAF1 complex in columns 1, 2, and 5-48) are dispensed into Greiner black solid bottom 1536-well assay plates. Compounds are then transferred via Kalypsys pin tool equipped with 1536-pin array (10nl slotted pins, V&P Scientific, San Diego, CA). Following an incubation step of 15 min at room temperature, 1ul of Ub-Rho substrate (150nM final concentration) is added to initiate the reaction. The plates are immediately centrifuged at 1000 rpm for 15 seconds, and subsequently transferred to a ViewLux high-throughput CCD imager (PerkinElmer) wherein kinetic measurements of fluorescence are acquired using 480 nm excitation/540 nm emission filter set (6 reads every 60 seconds, see Table 1). All reagents are diluted in an assay buffer consisting of 50mM HEPES (pH 7.8), 0.5mM EDTA, 0.1 mg/ml BSA, 1mM TCEP, and 0.01% Tween-20.
# Sequence of Ubiquitin carboxyl-terminal hydrolase 1 (Homo sapiens) (O94782 whole entry, looked up): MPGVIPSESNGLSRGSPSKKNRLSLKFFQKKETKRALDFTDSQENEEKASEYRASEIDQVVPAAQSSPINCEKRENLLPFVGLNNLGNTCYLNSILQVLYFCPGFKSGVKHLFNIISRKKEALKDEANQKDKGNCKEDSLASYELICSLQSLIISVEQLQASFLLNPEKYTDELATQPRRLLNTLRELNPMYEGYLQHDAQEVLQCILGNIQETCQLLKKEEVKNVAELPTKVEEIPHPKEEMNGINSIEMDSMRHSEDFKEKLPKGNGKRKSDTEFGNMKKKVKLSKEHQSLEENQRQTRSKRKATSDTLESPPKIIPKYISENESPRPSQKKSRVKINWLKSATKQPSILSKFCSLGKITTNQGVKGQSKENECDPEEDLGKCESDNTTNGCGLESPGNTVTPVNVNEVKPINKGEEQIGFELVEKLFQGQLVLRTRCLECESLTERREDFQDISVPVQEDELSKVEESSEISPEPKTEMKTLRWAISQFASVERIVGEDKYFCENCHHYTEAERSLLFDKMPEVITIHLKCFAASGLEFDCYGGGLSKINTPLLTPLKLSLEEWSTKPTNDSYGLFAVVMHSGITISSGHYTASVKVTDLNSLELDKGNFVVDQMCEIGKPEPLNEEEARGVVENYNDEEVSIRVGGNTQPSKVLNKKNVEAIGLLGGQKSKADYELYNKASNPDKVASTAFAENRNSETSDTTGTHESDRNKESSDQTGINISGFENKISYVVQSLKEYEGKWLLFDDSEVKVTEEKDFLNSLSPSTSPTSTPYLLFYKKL
row,SMILES,Potency
1,CC(Nc1nc(-c2ccccc2C(F)(F)F)nc2ccccc12)c1ccc(-c2ccncc2)cc1 (stereo not given),5410 nM (active)
2,N#Cc1cccc(-c2ccc(CNc3nc(-c4ccccc4C(F)(F)F)nc4ccccc34)cc2)c1,2710 nM (active)
3,Cc1cnc(-c2ccccc2C2COC2)nc1NCc1ccc(-n2ccnn2)cc1,inactive
4,Cc1cnc(-c2ccccc2C(C)C)nc1NCc1ccc(-c2cccnc2)cc1,68.1 nM (active)
5,CSc1cnc(-c2ccccc2C(C)C)nc1NCc1ccc(-c2cccnc2)cc1,85.7 nM (active)
6,COc1cnc(-c2ccccc2C(C)C)nc1NCc1ccc(-c2cccnc2)cc1,42.9 nM (active)
7,Cc1cnc(-c2ccccc2C(C)C)nc1NCC1CN(c2cccnc2)C1,6810 nM (active)
8,CC(C)c1ccccc1-c1ncc(F)c(NC2(c3ccc(-c4cccnc4)cc3)CC2)n1,38.3 nM (active) and 34.1 nM (active)
9,Cc1cnc(-c2ccccc2C(C)C)nc1NCC1CCN(c2cnccn2)CC1,121 nM (active)
10,Fc1ccccc1-c1nc(NCc2ccc(-c3cccnc3)cc2)c2ccccc2n1,3410 nM (active)
11,Cc1cnc(-c2ccccc2C(F)F)nc1NCc1ccc(-n2ccnn2)cc1,482 nM (active)
12,FC(F)(F)c1ccccc1-c1nc(NCc2ccc(-c3cccnc3)cc2)c2ccccc2n1,607 nM (active)
13,Cc1cnc(-c2ccccc2C(C)(C)C)nc1NCc1ccc(-n2ccnn2)cc1,136 nM (active)
14,Cc1cnc(-c2ccccc2C(C)C)nc1NCc1ccc(-c2cccc(S(N)(=O)=O)c2)cc1,215 nM (active)
15,Fc1cnc(-c2ccccc2C(F)F)nc1NCC1CCN(c2cnccn2)CC1,2410 nM (active)
16,FC(F)(F)c1ccccc1-c1nc(NCc2ccc(C3CCCCC3)cc2)c2ccccc2n1,6810 nM (active)
17,Cc1cnc(-c2ccccc2C(C)C)nc1NCc1cccs1,215 nM (active)
18,CC(C)c1ccccc1-c1ncc(F)c(NC(C)(C)c2ccc(-c3cccnc3)cc2)n1,192 nM (active)
19,CC(C)c1ccccc1-c1nccc(NCc2ccc(-c3cccnc3)cc2)n1,121 nM (active)
20,COc1ccccc1-c1ncc(C)c(NCc2ccc(-c3cccnc3)cc2)n1,764 nM (active)

row,SMILES,Potency
1,Cc1cccc(C(CO)Nc2nc(-c3ccccc3C(C)C)ncc2C)c1 (stereo not given),1080 nM (active)
2,Cc1ccccc1-c1nc(NCc2ccc(-c3cccnc3)cc2)c2ccccc2n1,482 nM (active)
3,Cc1cnc(-c2ccccc2C(C)C)nc1NCc1cccnc1,2150 nM (active)
4,CC(=O)c1ccccc1-c1ncc(C)c(NCc2ccc(-c3cccnc3)cc2)n1,7640 nM (active)
5,Fc1cnc(-c2ccccc2C(F)F)nc1NCC1CCN(c2cnccn2)C1 (stereo not given),21500 nM (active)
6,Cc1ccc(N2CCC(CNc3nc(-c4ccccc4C(C)C)ncc3F)CC2)cn1,96.1 nM (active)
7,CC(Nc1nc(-c2ccccc2C(F)(F)F)nc2ccccc12)c1ccc(-c2ccccc2)cc1 (stereo not given),4820 nM (active)
8,Cc1nc(NCc2ccc(-c3cccnc3)cc2)c2ccccc2n1,inactive
9,FC(F)(F)c1ccccc1-c1nc(NCC#Cc2cccnc2)c2ccccc2n1,4.82 µM (active) and 7.64 µM (active)
10,FC(F)(F)c1ccc(-c2nc(NCc3ccc(-c4ccnc(C(F)(F)F)c4)cc3)c3ccccc3n2)cc1,inactive
11,Cc1cnc(-c2ccccc2C(C)C)nc1NCc1ccc(C(N)=O)cc1,4290 nM (active)
12,Fc1cnc(-c2ccccc2C(F)F)nc1NCc1ccc(-n2ccnn2)cc1,1210 nM (active)
13,Cc1ccc(N2CCC(CNc3nc(-c4ccccc4C(C)C)ncc3C)CC2)cn1,171 nM (active) and 60.7 nM (active)
14,Cc1cnc(-c2ccccc2C(C)C)nc1NCc1ccc(-c2ccc(F)nc2)cc1,60.7 nM (active)
15,Cc1cnc(-c2ccccc2C(C)C)nc1NC(C)c1ccc(-c2cccnc2)cc1 (stereo not given),136 nM (active)
16,Brc1ccccc1-c1nc(NCc2ccc(-c3cccnc3)cc2)c2ccccc2n1,961 nM (active)
17,Cc1cnc(-c2ccccc2C(F)F)nc1NCc1ccc(-c2cccnc2)cc1,341 nM (active)
18,Cc1ccc(-c2ccc(CNc3nc(-c4ccccc4C(C)C)nc4ccccc34)cc2)cn1,136 nM (active)
19,Cc1cccc(CNc2nc(-c3ccccc3C(C)C)ncc2C)c1,136 nM (active)
20,FC(F)(F)c1ccc(-c2ccc(CNc3nc(-c4ccccc4C(F)(F)F)nc4ccccc34)cc2)cn1,4290 nM (active)
